# Measurements published in PubChem BioAssay (NCATS).
# Where “and” joins values, the source holds several entries; their conditions need not be identical. Equal entries are not always repeated. Records with an inconclusive call do not appear. Calls of active or inactive are those of the source. Unless noted, calls follow the shape of the dose curve; as a rule, active = well fitted curve in the direction sought with a large enough effect; inconclusive = small, poorly fitted or top-dose-only effect, or another doubt; inactive = no such curve, though single readings can be large; an effect the other way counts as inactive or inconclusive.
# Tests used:
# Papain (Carica papaya) = Papain (Carica papaya) (UniProt P00784); assay: Primary qHTS assay for inhibitors of the protease papain (AID 1645873);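 also: papain turnover of Z-FR-AMC read as the AMC fluorescence gain over 10 min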; also: potency is read from the fitted curve at half-maximal effect; as to activity change, negative = inhibition: % is scaled to controls: 0 for no effect and ±100 for the full control effect
# Sequence of Papain (Carica papaya) (P00784 whole entry, looked up, the tested form may be a part): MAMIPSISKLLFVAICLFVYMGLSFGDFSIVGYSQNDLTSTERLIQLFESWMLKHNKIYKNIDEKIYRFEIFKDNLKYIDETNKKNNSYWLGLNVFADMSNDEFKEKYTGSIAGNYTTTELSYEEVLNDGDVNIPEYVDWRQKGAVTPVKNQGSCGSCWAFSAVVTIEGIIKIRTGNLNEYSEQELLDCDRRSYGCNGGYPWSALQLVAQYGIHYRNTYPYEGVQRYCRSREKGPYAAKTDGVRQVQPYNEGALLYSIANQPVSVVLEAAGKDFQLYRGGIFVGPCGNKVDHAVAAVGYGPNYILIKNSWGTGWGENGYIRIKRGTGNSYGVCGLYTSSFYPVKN
# [1] = Primary qHTS for inhibitors of nuclear receptor binding SET domain protein 2 (NSD2) in an isogenic RCH-ACV NSD2 p.E1099K mutant (9B) (AID 1645876); also: nearly all actives have a fitted effect of over 70% in size; also: potency is read from the fitted curve at half-maximal effect
# [2] = Primary qHTS for inhibitors of nuclear receptor binding SET domain protein 2 (NSD2) in an RCH-ACV wild type WT cells (2C) (AID 1645877); also: nearly all actives have a fitted effect of over 70% in size; also: potency is read from the fitted curve at half-maximal effect
# [3] = biological target: Rap guanine nucleotide exchange factor 3 (Homo sapiens) (UniProt O95398); assay: Confirmatory qHTS for antagonist of cAMP-regulated guanine nucleotide exchange factor 3 (EPAC1) (AID 1645880);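 also: plate controls were DMSO only for no effect and full effect of the ATA control for full effect; nearly all actives have a fitted effect of over 55% in size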
# Sequence of Rap guanine nucleotide exchange factor 3 (Homo sapiens) (O95398 whole entry, looked up): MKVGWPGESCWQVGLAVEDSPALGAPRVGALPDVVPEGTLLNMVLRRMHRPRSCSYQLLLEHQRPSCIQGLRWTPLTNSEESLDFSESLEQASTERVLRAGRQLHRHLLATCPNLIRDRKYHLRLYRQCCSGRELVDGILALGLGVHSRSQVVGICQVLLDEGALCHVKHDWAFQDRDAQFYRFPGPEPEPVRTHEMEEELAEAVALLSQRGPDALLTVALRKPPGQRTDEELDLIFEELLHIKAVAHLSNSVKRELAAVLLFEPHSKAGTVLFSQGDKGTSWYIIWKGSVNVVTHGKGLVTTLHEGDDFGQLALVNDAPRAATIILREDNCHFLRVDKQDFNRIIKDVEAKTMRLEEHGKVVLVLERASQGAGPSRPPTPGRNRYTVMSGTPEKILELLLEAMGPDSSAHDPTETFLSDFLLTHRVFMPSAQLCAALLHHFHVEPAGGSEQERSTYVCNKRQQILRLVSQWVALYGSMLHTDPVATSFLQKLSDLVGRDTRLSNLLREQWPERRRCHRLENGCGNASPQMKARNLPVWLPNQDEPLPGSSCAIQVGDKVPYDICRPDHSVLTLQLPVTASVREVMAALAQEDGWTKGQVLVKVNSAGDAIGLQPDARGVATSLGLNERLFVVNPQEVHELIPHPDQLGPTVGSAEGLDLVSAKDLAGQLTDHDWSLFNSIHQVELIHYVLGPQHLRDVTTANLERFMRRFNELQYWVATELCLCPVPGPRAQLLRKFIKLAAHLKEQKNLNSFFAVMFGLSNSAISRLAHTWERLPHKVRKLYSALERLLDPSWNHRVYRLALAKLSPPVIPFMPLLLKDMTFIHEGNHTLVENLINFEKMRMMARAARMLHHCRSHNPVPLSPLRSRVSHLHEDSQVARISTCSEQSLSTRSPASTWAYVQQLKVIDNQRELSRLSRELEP
# Outline: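 Nucleotide exchange uses 100 nM EPAC1, 250 nM RAP1B-BODIPY-GDP and 50 uM GDP, with compounds in a concentration-titration series. After 5 min at room temperature, fluorescence (480 nm ex/540 nm em) is read every 5 min for 30 min. Data are normalized to control ATA and DMSO.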
# [4] = biological target: Rap guanine nucleotide exchange factor 3 (Homo sapiens) (UniProt O95398); assay: Confirmatory qHTS for agonist of cAMP-regulated guanine nucleotide exchange factor 3 (EPAC1) (AID 1645881);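 also: EPAC1 catalysed release of BODIPY-GDP from Rap1B seen as fluorescence loss; 100% = effect of cAMP agonist control; nearly all actives have a fitted effect of over 75% in size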
# [5] = biological target: Rap guanine nucleotide exchange factor 4 (Homo sapiens) (UniProt Q8WZA2); assay: Confirmatory qHTS for agonist of cAMP-regulated guanine nucleotide exchange factor 4 (EPAC2) (AID 1645884);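 also: nucleotide exchange releases bodipy-GDP from Rap1 and this lowers its fluorescence; % is scaled to controls: 0 for no effect and ±100 for the full control effect; nearly all actives have a fitted effect of over 65% in size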
# Sequence of Rap guanine nucleotide exchange factor 4 (Homo sapiens) (Q8WZA2 whole entry, looked up): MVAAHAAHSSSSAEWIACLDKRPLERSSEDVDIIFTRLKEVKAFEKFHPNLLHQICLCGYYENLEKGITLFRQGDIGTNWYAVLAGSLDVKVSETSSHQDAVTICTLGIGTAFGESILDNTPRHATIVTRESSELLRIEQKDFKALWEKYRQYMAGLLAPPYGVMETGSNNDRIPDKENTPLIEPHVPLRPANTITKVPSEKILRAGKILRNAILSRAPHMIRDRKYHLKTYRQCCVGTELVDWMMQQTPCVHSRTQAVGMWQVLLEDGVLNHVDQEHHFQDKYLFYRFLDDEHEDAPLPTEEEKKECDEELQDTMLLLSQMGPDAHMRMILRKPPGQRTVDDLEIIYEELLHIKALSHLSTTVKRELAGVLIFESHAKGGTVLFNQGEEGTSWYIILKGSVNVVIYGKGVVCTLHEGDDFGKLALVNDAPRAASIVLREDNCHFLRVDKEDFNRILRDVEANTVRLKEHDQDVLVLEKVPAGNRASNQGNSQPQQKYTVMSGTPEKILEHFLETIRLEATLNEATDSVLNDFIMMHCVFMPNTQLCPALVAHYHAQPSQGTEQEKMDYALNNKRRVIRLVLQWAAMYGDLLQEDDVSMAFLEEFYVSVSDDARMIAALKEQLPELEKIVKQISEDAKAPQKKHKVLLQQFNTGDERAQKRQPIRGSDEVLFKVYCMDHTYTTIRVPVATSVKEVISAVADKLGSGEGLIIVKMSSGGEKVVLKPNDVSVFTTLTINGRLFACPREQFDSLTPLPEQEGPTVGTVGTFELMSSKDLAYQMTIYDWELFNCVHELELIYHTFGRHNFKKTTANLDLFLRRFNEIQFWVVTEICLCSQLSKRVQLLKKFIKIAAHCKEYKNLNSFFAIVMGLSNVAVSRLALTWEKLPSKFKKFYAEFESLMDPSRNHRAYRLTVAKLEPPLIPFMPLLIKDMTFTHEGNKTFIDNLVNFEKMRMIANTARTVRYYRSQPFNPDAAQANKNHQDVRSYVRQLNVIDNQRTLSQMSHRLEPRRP
# [6] = biological target: Rap guanine nucleotide exchange factor 4 (Homo sapiens) (UniProt Q8WZA2); assay: Confirmatory qHTS for antagonist of cAMP-regulated guanine nucleotide exchange factor 4 (EPAC2) (AID 1645885); also: nearly all actives have a fitted effect of over 25% in size; also: potency is read from the fitted curve at half-maximal effect; as to activity change, negative = inhibition: % is scaled to controls: 0 for no effect and ±100 for the full control effect
# [7] = biological target: Cytochrome P450 2C9 (Homo sapiens) (UniProt P11712); assay: Cytochrome P450 family 2 subfamily C member 9 (CYP2C9) small molecule antagonists: luciferase biochemical (cell-free) qHTS assay (AID 1645842; active = well fitted curve in the direction sought with a large enough effect in the repeat runs; an effect the other way counts as inactive or inconclusive; also: potency is read from the fitted curve at half-maximal effect; nearly all actives have a fitted effect of over 55% in size)
# Sequence of Cytochrome P450 2C9 (Homo sapiens) (P11712 whole entry, looked up): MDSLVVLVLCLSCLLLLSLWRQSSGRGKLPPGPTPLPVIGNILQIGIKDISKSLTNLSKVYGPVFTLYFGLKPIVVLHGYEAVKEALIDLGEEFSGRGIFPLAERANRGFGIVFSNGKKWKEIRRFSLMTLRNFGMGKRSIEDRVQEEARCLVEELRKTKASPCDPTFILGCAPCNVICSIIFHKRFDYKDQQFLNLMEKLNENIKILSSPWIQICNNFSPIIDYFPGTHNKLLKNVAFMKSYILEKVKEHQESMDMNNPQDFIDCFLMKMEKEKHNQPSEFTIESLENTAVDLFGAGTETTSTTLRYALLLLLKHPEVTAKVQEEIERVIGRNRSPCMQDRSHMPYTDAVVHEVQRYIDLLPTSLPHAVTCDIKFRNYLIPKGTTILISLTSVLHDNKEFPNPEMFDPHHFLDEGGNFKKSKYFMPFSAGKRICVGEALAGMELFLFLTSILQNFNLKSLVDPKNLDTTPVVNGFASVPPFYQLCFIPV
# Outline: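 Luminescence, after 20 min with luciferin detection reagent, reflected CYP2C9 turnover during a 1 h NADPH-driven reaction at 37C. Enzyme-substrate mix contained 0.4% bovine serum albumin and was preincubated with compound 10 min at room temperature.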
# [8] = biological target: Catechol O-methyltransferase (Homo sapiens) (UniProt P21964); assay: Confirmatory Screen for Target Class Profiling of Small Molecule Inhibitors of Methyltransferases (AID 1745852); settings: MTase-Glo luminescence, SAH detection, recombinant enzyme; measured here: COMT max response; stronger effect = lower value; as to activity change, negative = inhibition: % is scaled to controls: 0 for no effect and ±100 for the full control effect
# Sequence of Catechol O-methyltransferase (Homo sapiens) (P21964 whole entry, looked up): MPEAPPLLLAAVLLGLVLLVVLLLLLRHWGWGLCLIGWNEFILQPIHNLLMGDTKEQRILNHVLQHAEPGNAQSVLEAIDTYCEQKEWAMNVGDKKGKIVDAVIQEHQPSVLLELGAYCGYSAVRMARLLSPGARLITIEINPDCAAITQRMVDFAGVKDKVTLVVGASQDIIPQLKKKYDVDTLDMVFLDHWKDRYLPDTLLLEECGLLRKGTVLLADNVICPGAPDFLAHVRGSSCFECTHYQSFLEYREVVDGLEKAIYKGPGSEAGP
# [9] = biological target: Guanidinoacetate N-methyltransferase (Homo sapiens) (UniProt Q14353); assay: as above; settings: MTase-Glo luminescence, SAH detection, recombinant enzyme; at 57.3 µM (top of the series)
# [10] = biological target: Nicotinamide N-methyltransferase (Homo sapiens) (UniProt P40261); assay: as above; settings: MTase-Glo luminescence, SAH detection, recombinant enzyme; measured here: NNMT max response; stronger effect = lower value
# Sequence of Nicotinamide N-methyltransferase (Homo sapiens) (P40261 whole entry, looked up): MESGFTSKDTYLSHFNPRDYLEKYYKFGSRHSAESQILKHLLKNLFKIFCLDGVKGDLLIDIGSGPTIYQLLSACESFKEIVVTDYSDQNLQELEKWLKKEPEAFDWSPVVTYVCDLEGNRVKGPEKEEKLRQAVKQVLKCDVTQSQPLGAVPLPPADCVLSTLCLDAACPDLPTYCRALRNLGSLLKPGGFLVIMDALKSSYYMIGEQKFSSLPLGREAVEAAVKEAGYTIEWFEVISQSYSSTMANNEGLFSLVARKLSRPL
# [11] = biological target: Phenylethanolamine N-methyltransferase (Homo sapiens) (UniProt P11086); assay: as above; settings: MTase-Glo luminescence, SAH detection, recombinant enzyme; measured here: PNMT max response; stronger effect = lower value
# Sequence of Phenylethanolamine N-methyltransferase (Homo sapiens) (P11086 whole entry, looked up): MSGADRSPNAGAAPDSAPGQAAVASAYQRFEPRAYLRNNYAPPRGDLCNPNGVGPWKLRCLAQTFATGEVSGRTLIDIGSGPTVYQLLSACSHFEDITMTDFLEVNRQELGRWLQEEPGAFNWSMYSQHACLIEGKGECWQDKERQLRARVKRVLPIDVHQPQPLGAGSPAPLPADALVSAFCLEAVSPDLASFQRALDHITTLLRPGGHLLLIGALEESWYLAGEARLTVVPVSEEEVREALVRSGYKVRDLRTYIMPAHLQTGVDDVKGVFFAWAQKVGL
structure (smiles),measurement,setting,value
COc1cc2c(cc1O)CC[C@@H]1[C@@H]2CC[C@]2(C)[C@@H](O)CC[C@@H]12,Potency,Papain (Carica papaya),inactive
same,Potency,[1],742 nM (active)
same,Potency,[2],590 nM (active)
same,Potency,[3],inactive
same,outcome,[4],inactive
same,Potency,[5],inactive
same,Potency,[6],inactive
CCCCCCc1ccc(O)cc1O,Potency,[7],8.71 µM (active)
same,Potency,[1],13300 nM (active)
same,outcome,[4],inactive
same,Potency,[5],inactive
same,Potency,[6],39.3 µM (active)
COc1cc(NS(C)(=O)=O)ccc1Nc1c2ccccc2nc2ccccc12,Potency,Papain (Carica papaya),22.4 µM (active)
same,Potency,[1],417 nM (active)
same,Potency,[2],332 nM (active)
CC[C@H](C)C(=O)O[C@H]1CCC=C2C=C[C@H](C)[C@H](CC[C@@H]3C[C@@H](O)CC(=O)O3)[C@H]21,Potency,Papain (Carica papaya),inactive
same,Potency,[1],14800 nM (active)
same,Potency,[2],14800 nM (active)
same,activity,[8],-80.2%
same,"activity change, negative = inhibition",[9],-3.09%
same,activity,[10],-8.02%
same,activity,[11],-5.04%
O=C(O)c1cc2cc(Cc3cccnc3)ccc2o1,Potency,Papain (Carica papaya),inactive
CC(C)(C)CC(C)(C)c1ccc(OCCOCC[N+](C)(C)Cc2ccccc2)cc1,Potency,[1],1.19 µM (active) and 1.83 µM (active)
same,Potency,[2],944 nM (active) and 1.63 µM (active)
same,activity,[8],-13.4%
same,"activity change, negative = inhibition",[9],-8.7%
same,activity,[10],-59.7%
same,activity,[11],-7.81%
CN=C(NC#N)NCCSCc1csc(N=C(N)N)n1,Potency,[1],inactive
same,Potency,[2],inactive
